Results filed as inconclusive are left out. Values without a mark were called inactive. Active and inactive are the calls of the source. The call rests on the fitted dose curve.
What follows are molecules tested against 5-hydroxytryptamine receptor 2A (Homo sapiens) (UniProt P28223) (assay: 5-hydroxytryptamine receptor 2A (HTR2A) small molecule antagonists, cell-based qHTS assay (AID 1963586; further: nearly all actives have a fitted effect of over 45% in size)). Details: HTR2A-CHO cells, DOI-induced calcium flux, fluorescence; series mostly up to 61.5 µM; activity, negative = inhibition: at the top concentration.
Text: National Center for Advancing Translational Sciences [NCATS]
Division of Preclinical Innovation [DPI]
U.S. Environmental Protection Agency [EPA]
National Institutes of Environmental Health Sciences [NIEHS]
National Toxicology Program [NTP]
U.S. Food and Drug Administration [FDA]
The HTR2A receptor is a subtype of the 5-HT2 receptor that belongs to the serotonin receptor family and is a G protein-coupled receptor (GPCR). The HTR2A-CHO cell line stably expressing human 5-hydroxytryptamine receptor 2A (HTR2A) can be used for screening antagonists of interactions between 5-HT2 and its ligands. The HTR2A-CHO calcium flux assay is a homogeneous fluorescence-based assay for detecting the intracellular calcium level using FDSS kinetic plate reader system.
Tox21 Assay Protocol Summary:
HTR2A-CHO cells were dispensed at 2000 cells/3uL/well in 1536-well black-clear bottom plates using a Multidrop Dispenser. After the assay plates were incubated at a 37 C/5% CO2 incubator for 18 h, 3 uL of Dye Loading Buffer was transferred to the assay plate by a Flying Reagent Dispenser. The assay plates were incubated at 37 C for 1h. For antagonist mode, 23 nL of compounds dissolved in DMSO, positive controls or DMSO only was transferred to the assay plate by a pin tool. After 5 min incubation at room temperature, 1.5 uL of 4-Iodo-2,5-dimethoxy-alpha-methylbenzeneethanamine hydrochloride (DOI) at 4nM was added to each well. The fluorescence intensity in the plates was measured using FDSS 7000EX kinetic plate reader for 3 min at 1 sec intervals.
On the % scale 0 is the no-effect control and ±100 the full control effect; potency means the concentration at half of the fitted maximal effect.

Sequence of 5-hydroxytryptamine receptor 2A (Homo sapiens) (P28223 whole entry, looked up): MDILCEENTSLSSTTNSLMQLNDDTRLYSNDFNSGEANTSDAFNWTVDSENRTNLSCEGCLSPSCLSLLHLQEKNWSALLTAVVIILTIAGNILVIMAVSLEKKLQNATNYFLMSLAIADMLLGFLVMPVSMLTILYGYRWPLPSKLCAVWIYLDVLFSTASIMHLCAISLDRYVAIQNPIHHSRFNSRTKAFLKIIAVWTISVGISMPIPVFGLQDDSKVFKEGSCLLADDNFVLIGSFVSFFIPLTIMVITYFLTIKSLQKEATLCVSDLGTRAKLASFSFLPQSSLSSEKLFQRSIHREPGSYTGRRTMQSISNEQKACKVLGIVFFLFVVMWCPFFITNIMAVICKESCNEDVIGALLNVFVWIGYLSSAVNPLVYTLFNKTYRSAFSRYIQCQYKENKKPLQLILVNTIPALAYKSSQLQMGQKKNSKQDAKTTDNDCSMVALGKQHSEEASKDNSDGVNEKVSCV

Row | SMILES | activity, negative = inhibition | Potency
1 | Cn1cnc2ncnc(N)c21 | 1.76% [at 28.5 µM] | –
2 | C=C(C)CCCC(C)CCO (stereo not given) | 0.275% | –
3 | COc1ccc(CN(CCN(C)C)c2ncccn2)cc1 | -24% [at 28.5 µM] | –
4 | COc1cc(C)ccc1O | -4.25% | –
5 | O=c1[nH]cnc2ccccc12 | 8.61% | –
6 | O=C(OCCCCCCOC(=O)c1ccccc1)c1ccccc1 | -31.7% | –
7 | O=C(O)c1ccc2c(c1)nc(C(=O)NC1CCN(C3CC3)CC1)n2Cc1cc(-c2ccc(Cl)s2)on1 | -29.3% [at 12.7 µM] | –
8 | CCCCCCCCCC(=O)OCC | 3.42% | –
9 | CCCC(=O)OCCC(C)C | 89.9% | –
10 | Cc1c(F)cc2c(=O)c(C(=O)O)cn3c2c1CCC3C (stereo not given) | 1.95% [at 28.5 µM] | –
11 | C[N+](C)(C)CCCCCCCCCC[N+](C)(C)C | -5.01% [at 28.5 µM] | –
12 | CCOC(C)=O | -6.63% | –
13 | C=CC(=O)OCC[N+](C)(C)C | -0.191% | –
14 | CCOC(=O)C(=O)CCc1ccccc1 | -12.8% [at 28.5 µM] | –
15 | C=CC1CO1 (stereo not given) | 19.9% | –
16 | CN=C(NC#N)NCCSCc1csc(N=C(N)N)n1 | 2.42% [at 28.5 µM] | –
17 | CCOC(=O)COc1cc(-n2ncc(C(F)(F)F)c(C)c2=O)c(F)cc1Cl | -4.69% | –
18 | Cn1c(N)c(N=O)c(=O)n(C)c1=O | 43.4% | –
19 | CCCCN(CCCC)C(C(N)=O)c1ccc(OC)cc1 (stereo not given) | 1.44% [at 28.5 µM] | –
20 | CCCCOC(=O)C(C)CC (stereo not given) | 8.84% | –

Row | SMILES | activity, negative = inhibition | Potency
21 | CCCCCCCCCOC(=O)c1ccc(O)cc1 | 16.6% | –
22 | O=C(CCN1CCN2CCCC2C1)N1c2ccccc2Sc2ccc(Cl)cc21 (stereo not given) | – | 8.94 µM (active)
23 | O=C(OOC(=O)c1ccccc1)c1ccccc1 | 32.9% [at 28.5 µM] | –
24 | CCC(=O)Nc1ccc(O)cc1 | -15.7% [at 28.5 µM] | –
25 | CO[Si](CCCS)(OC)OC | 11.3% | –
26 | N#CC1(N)CCCCC1 | -1.21% | –
27 | CC(=O)CC(=O)Nc1ccc(C)cc1C | -25.3% | –
28 | C[C@]12CCC(=O)C=C1CC[C@@H]1[C@@H]2[C@@H](O)C[C@@]2(C)[C@H]1CC[C@]2(O)C(=O)COC(=O)CCC(=O)O | -1.32% [at 28.5 µM] | –
29 | CC(C)=CCC/C(C)=C/COC=O | -6.01% | –
30 | O=C1OC(=O)c2cc([N+](=O)[O-])ccc21 | -1.25% | –
31 | C=CC(C)C#N (stereo not given) | -4.22% | –
32 | CC(C)OC(=O)c1cc2c(OCC(O)CNC(C)(C)C)cccc2[nH]1 (stereo not given) | 1.8% [at 28.5 µM] | –
33 | CC(C)NCC(O)c1ccc2ccccc2c1 (stereo not given) | -5.51% [at 28.5 µM] | –
34 | OCCN1C[C@H](O)[C@@H](O)[C@H](O)[C@H]1CO | -15.6% [at 28.5 µM] | –
35 | CC(=O)OC(C)(C)C | -7.57% | –
36 | COc1c(Br)cc(Br)c(C)c1Br | -22.6% | –
37 | CC1=C(C)C(=O)C(C(CCCCCC(=O)O)c2ccccc2)=C(C)C1=O (stereo not given) | 3.3% [at 28.5 µM] | –
38 | CC(=O)Nc1ccc(S(N)(=O)=O)cc1 | 57.7% | –
39 | O=C1OC(=O)C2C3C=CC(C3)C12 (stereo not given) | -9.23% | –
40 | CCCCCCCCOC(C)=O | -1.41% | –

Reference: PubChem BioAssay (Tox21)
